Laboratory results reported in the supplement of paper PMC6555819.

test system: RXRa DBDmut IVT, anti-RXR (DBD mutation: RXRa K156A/R161A, NR concentration 90 nM); assay: PBM binding z-score (relative to random genomic background probes); higher = stronger binding; sequences stand for … in GC…GCGATTGACAGCGTAGAATGAAGG
How it was run: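 On custom Agilent 4×180K arrays, double-stranded probes with 34-nt variable regions carried direct-repeat seeds, single-nucleotide variants, half-site ablations or random human genomic background. Ligand-free nuclear receptor dimers were applied for 1 h, and binding was read with antibodies against each partner (one per run). Binding z-scores come from regression-normalized fluorescence, with the random background probes as reference.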

| Sequence | PBM binding z-score |
| --- | --- |
| CCTTACGGGTCACTCCAGGTTATAGCATCGGAGT | 1.5 |
| TTGCCTAGGTCATGGGCCAGTATACCACGCGAAC | 0.413 |
| TCTTGTAGATCAATGGTTAAGAAAGCCGAAGCCT | 0.768 |
| CCGACTGGGGCATAAGGTTACCCTAAGCCAGCCC | -0.487 |
| CCTTACTGGTCACTCCAGGTTATAGCATCGGAGT | 0.271 |
| ATCTCTAGGTCACCAAGTTCAGTGAATGCCGAAC | 2.74 |
| AGAACGAGGGCAATGAGTTGTTAGCACGGGTGGC | 1.76 |
| GCTGCTACGTCAGGTTGGTCAGCTAACGGGTACG | -0.049 |
| TAGCCTAGGTCAGACCGGGCCAGTATACGCTATA | -0.68 |
| CCGAGTAGGTTATGGGGCACTCAGGCAACGGTGA | -0.264 |
| GCTTACGGGTCAAAGGTGATAGCATGAATAGAAT | 2.43 |
| CCTACTGGGCCAAACAGGTCATTGATGCCGATAA | 0.175 |
| ATATGTAGGTTATGGGGTCATTCAGTTTGCGCAT | 2.9 |
| ATCGAAAGGTCGTGAGGTTAGTATACAGAAAGGC | 1.9 |
| GCGACTGGGGCAAAGCAGGTTTCCATAAGGTTGG | 0.157 |
| CCTACTAGGCCAAAAAGGTCATTGATGCCGATAA | 1.38 |
| GCTGCTAGGTCAACTGTTGGTCAGCTAAAGCTCG | 1.66 |
| AGAACGAGGGCACGTTGAGTTGATAGCAGAGTAG | 1.8 |
| CGTCCAGGGTCAAAGGTCAGTGAAGAGATGACGG | 2.98 |
| ATCACTAGGTAAAAGTTCAGTGAATCCCGAGGAT | 0.717 |

| Sequence | PBM binding z-score |
| --- | --- |
| CCAGATAGGTGAGAAGGTAACTCAGCCTCGATTA | 0.238 |
| ACTATTAGTTAACTTAGGGCAACCGATACGACGC | 0.837 |
| AGTCAAAGTTAACTAGGTAACGTAAGATTCAGCT | -0.266 |
| TCTTGTAGATCAAGCAGGTTAAGACAGCCTGAGT | 0.547 |
| GCTAGTTGGTAAGTAAAAGGTCACACACCGGTCG | 0.677 |
| CGAACTAGGTCATTGACAGGACAGTGAGTAGTAA | 2.41 |
| TCTTGTAGATCAATAGAGGTCAAGAAAGTGCGCT | 0.858 |
| ACTAACAGGCCAAGTTTGGGTCACTCAAACAAAG | 0.278 |
| TCTATTAGTTGAAGGGCAAACGACGAGTCCGTTT | 1.79 |
| GCTAGGTGGTCAGTAAAAGGTCACACACCGGTCG | 0.0546 |
| ATCTCTAGGTAACAAGTACAGTGAAAGAGAGGAC | -0.118 |
| ATCTCTAGGTAAAAGCTCAGTGAATCCCGAGGAT | -0.625 |
| TTACCAAGGTGCAGGTCGTTGATCCCTCTGTAGA | 0.43 |
| AGACTGAGGTTATACGTAGATCAGGGAAGAAAGT | 1.44 |
| CAAACTAGGTCAGAGGTCAAAGTCGAGCCAACCA | 2.96 |
| GCGCGGAGGACAAGGTCAGAGCTTTGTCCGTAGA | 0.639 |
| TCTCGGAGGACACGAAAGGTCAGGGCTCGACATC | 1.1 |
| TATGCAGGGTCAAAGGCCAGAGTACGAATGTCGA | 2.39 |
| CCTAATGGGCCAAGGTCATTGATCAGTCAAAGCA | 1.91 |
| AGAACGAGGGCACGCGGAGTTGATAGCAGAGTAG | 1.91 |
